# Assay results reported in publication PMC8384837, “Expanding the binding specificity for RNA recognition by a PUF domain”.
# Where a chain is given by its changes, count along the chain named.
# Experiments:
# Experiment in all cases: yeast three-hybrid, YBZ-1, SC-Leu-His + 0.5 mM 3-AT, 4 days
# Conditions in all cases: tags: N-Gal4 AD-HA kept; label: inside an RPR1-promoter hybrid RNA with tandem MS2 sites; ssRNA
# [1] = molecular target: PUM1 PUF domain R3-SRN (Homo sapiens, UniProt Q14671 828-1176, C935S;Q939N)
# Outline: (§1)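 Pumilio-1 PUF domain libraries, randomized (NNK) at the three base-contacting residues of each repeat, were co-expressed with matching RNA elements from a centromeric plasmid in strain YBZ-1 (LexA–MS2 coat fusion, HIS3 reporter). Transformants were plated on SC-Leu (input) and SC-Leu-His + 0.5 mM 3-AT (selection) for four days, and repeat regions were PCR-amplified and Illumina-sequenced. The interaction score is the log2 change in variant frequency from input to selection, with pseudocount 1 where absent.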
# [2] = molecular target: PUM1 PUF domain R4-DYM (Homo sapiens, UniProt Q14671 828-1176, N971D;H972Y;Q975M)
# Outline: as §1
# [3] = molecular target: PUM1 PUF domain R1-KRR (Homo sapiens, UniProt Q14671 828-1176, S863K;Q867R)
# Outline: as §1
# [4] = molecular target: PUM1 PUF domain R1-KLV (Homo sapiens, UniProt Q14671 828-1176, S863K;R864L;Q867V)
# Outline: as §1
# [5] = molecular target: PUM1 PUF domain R7-EPA (Homo sapiens, UniProt Q14671 828-1176, S1079E;N1080P;E1083A)
# Outline: as §1
# [6] = molecular target: PUM1 PUF domain R8-VRR (Homo sapiens, UniProt Q14671 828-1176, N1122V;Y1123R;Q1126R)
# Outline: as §1
# [7] = molecular target: T1, PUM1 PUF domain R6-TFE (Homo sapiens, UniProt Q14671 828-1176, N1043T;Y1044F;Q1047E)
# T1 sequence: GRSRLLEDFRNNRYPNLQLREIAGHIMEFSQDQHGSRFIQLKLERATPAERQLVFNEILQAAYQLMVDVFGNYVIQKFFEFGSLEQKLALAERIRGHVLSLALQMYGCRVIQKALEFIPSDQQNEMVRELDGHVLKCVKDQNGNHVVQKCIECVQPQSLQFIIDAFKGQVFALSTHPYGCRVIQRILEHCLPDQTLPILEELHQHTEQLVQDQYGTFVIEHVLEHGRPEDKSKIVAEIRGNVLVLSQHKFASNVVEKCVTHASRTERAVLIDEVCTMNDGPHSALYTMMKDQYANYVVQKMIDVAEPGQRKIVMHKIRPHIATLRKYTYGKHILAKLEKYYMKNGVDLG
# Outline: as §1
# [8] = molecular target: T2, PUM1 PUF domain R6-RFS (Homo sapiens, UniProt Q14671 828-1176, N1043R;Y1044F;Q1047S)
# T2 sequence: T1 sequence with T216R, E220S
# Outline: as §1
# [9] = molecular target: PUM1 PUF domain R4-DFS (Homo sapiens, UniProt Q14671 828-1176, N971D;H972F;Q975S)
# Outline: as §1
# [10] = molecular target: PUM1 PUF domain R8-SWQ (Homo sapiens, UniProt Q14671 828-1176, N1122S;Y1123W)
# Outline: as §1
# [11] = molecular target: PUM1 PUF domain R5-LWS (Homo sapiens, UniProt Q14671 828-1176, C1007L;R1008W;Q1011S)
# Chain of PUM1 PUF domain R5-LWS (Q14671 828-1176 C1007L/R1008W/Q1011S): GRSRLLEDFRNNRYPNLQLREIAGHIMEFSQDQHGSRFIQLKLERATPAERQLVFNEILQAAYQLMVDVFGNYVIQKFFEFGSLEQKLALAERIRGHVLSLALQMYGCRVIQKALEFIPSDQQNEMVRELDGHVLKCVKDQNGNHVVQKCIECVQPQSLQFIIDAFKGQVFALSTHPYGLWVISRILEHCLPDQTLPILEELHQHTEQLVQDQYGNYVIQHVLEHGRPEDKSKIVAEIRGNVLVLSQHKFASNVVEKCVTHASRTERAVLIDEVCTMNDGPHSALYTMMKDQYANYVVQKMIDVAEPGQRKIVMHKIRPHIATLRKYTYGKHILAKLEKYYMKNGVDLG
# Outline: as §1
# [12] = molecular target: PUM1 PUF domain R1-LWK (Homo sapiens, UniProt Q14671 828-1176, S863L;R864W;Q867K)
# Outline: as §1
# [13] = molecular target: PUM1 PUF domain R4-FNA (Homo sapiens, UniProt Q14671 828-1176, N971F;H972N;Q975A)
# Outline: as §1
# [14] = molecular target: PUM1 PUF domain R3-RGG (Homo sapiens, UniProt Q14671 828-1176, C935R;R936G;Q939G)
# Outline: as §1
# [15] = molecular target: PUM1 PUF domain R3-SCK (Homo sapiens, UniProt Q14671 828-1176, C935S;R936C;Q939K)
# Outline: as §1
# [16] = molecular target: PUM1 PUF domain R3-RAR (Homo sapiens, UniProt Q14671 828-1176, C935R;R936A;Q939R)
# Outline: as §1
# [17] = molecular target: PUM1 PUF domain R5-DYF (Homo sapiens, UniProt Q14671 828-1176, C1007D;R1008Y;Q1011F)
# Outline: as §1
# [18] = molecular target: PUM1 PUF domain R5-RPM (Homo sapiens, UniProt Q14671 828-1176, C1007R;R1008P;Q1011M)
# Outline: as §1
# [19] = molecular target: PUM1 PUF domain R5-SRR (Homo sapiens, UniProt Q14671 828-1176, C1007S;Q1011R)
# Outline: as §1
# [20] = molecular target: T3, PUM1 PUF domain R6-GLR (Homo sapiens, UniProt Q14671 828-1176, N1043G;Y1044L;Q1047R)
# T3 sequence: T1 sequence with T216G, F217L, E220R
# Outline: as §1
sequence,measurement,setting,value
GGCUAGAACUAGUGGAUCCCCCGGCGCCCGGCGGCUCGAGCCCGGGUAAGUGUAAGUAGUCUGCAUGCCGCCGGGCGCCAUGCCUGCAGGUCGACUCUAGAAAACAUG,binding signal,[1],1.88 log2 enrichment (interaction score)
GGCUAGAACUAGUGGAUCCCCCGGCGCCCGGCGGCUCGAGCCCGGGUAAGUGUACAUAGUCUGCAUGCCGCCGGGCGCCAUGCCUGCAGGUCGACUCUAGAAAACAUG,binding signal,[2],5.08 log2 enrichment (interaction score)
GGCUAGAACUAGUGGAUCCCCCGGCGCCCGGCGGCUCGAGCCCGGGUAAGUGUAAAUUGUCUGCAUGCCGCCGGGCGCCAUGCCUGCAGGUCGACUCUAGAAAACAUG,binding signal,[3],5.9 log2 enrichment (interaction score)
same,binding signal,[4],4.79 log2 enrichment (interaction score)
GGCUAGAACUAGUGGAUCCCCCGGCGCCCGGCGGCUCGAGCCCGGGUAAGUCUAAAUAGUCUGCAUGCCGCCGGGCGCCAUGCCUGCAGGUCGACUCUAGAAAACAUG,binding signal,[5],4.81 log2 enrichment (interaction score)
GGCUAGAACUAGUGGAUCCCCCGGCGCCCGGCGGCUCGAGCCCGGGUAAGUGUAAAUGGUCUGCAUGCCGCCGGGCGCCAUGCCUGCAGGUCGACUCUAGAAAACAUG,binding signal,[4],3.18 log2 enrichment (interaction score)
GGCUAGAACUAGUGGAUCCCCCGGCGCCCGGCGGCUCGAGCCCGGGUAAGCGUAAAUAGUCUGCAUGCCGCCGGGCGCCAUGCCUGCAGGUCGACUCUAGAAAACAUG,binding signal,[6],2.81 log2 enrichment (interaction score)
GGCUAGAACUAGUGGAUCCCCCGGCGCCCGGCGGCUCGAGCCCGGGUAAGUGGAAAUAGUCUGCAUGCCGCCGGGCGCCAUGCCUGCAGGUCGACUCUAGAAAACAUG,binding signal,[7],3.07 log2 enrichment (interaction score)
GGCUAGAACUAGUGGAUCCCCCGGCGCCCGGCGGCUCGAGCCCGGGUAAGUGUAAAUAGUCUGCAUGCCGCCGGGCGCCAUGCCUGCAGGUCGACUCUAGAAAACAUG,binding signal,[8],4.37 log2 enrichment (interaction score)
same,binding signal,[6],1.71 log2 enrichment (interaction score)
same,binding signal,[9],6.43 log2 enrichment (interaction score)
same,binding signal,[10],4.66 log2 enrichment (interaction score)
same,binding signal,[2],4.83 log2 enrichment (interaction score)
same,binding signal,[1],4.26 log2 enrichment (interaction score)
same,binding signal,[11],2.04 log2 enrichment (interaction score)
GGCUAGAACUAGUGGAUCCCCCGGCGCCCGGCGGCUCGAGCCCGGGUAAGUGUAAAUCGUCUGCAUGCCGCCGGGCGCCAUGCCUGCAGGUCGACUCUAGAAAACAUG,binding signal,[3],5.65 log2 enrichment (interaction score)
same,binding signal,[4],3.95 log2 enrichment (interaction score)
same,binding signal,[12],4.58 log2 enrichment (interaction score)
GGCUAGAACUAGUGGAUCCCCCGGCGCCCGGCGGCUCGAGCCCGGGUAAGUGUAUAUAGUCUGCAUGCCGCCGGGCGCCAUGCCUGCAGGUCGACUCUAGAAAACAUG,binding signal,[9],6.8 log2 enrichment (interaction score)
same,binding signal,[13],2.23 log2 enrichment (interaction score)
GGCUAGAACUAGUGGAUCCCCCGGCGCCCGGCGGCUCGAGCCCGGGUAAGUGUAAUUAGUCUGCAUGCCGCCGGGCGCCAUGCCUGCAGGUCGACUCUAGAAAACAUG,binding signal,[14],2.13 log2 enrichment (interaction score)
same,binding signal,[15],3.52 log2 enrichment (interaction score)
same,binding signal,[16],3.75 log2 enrichment (interaction score)
GGCUAGAACUAGUGGAUCCCCCGGCGCCCGGCGGCUCGAGCCCGGGUAAGUGUGAAUAGUCUGCAUGCCGCCGGGCGCCAUGCCUGCAGGUCGACUCUAGAAAACAUG,binding signal,[11],1.62 log2 enrichment (interaction score)
GGCUAGAACUAGUGGAUCCCCCGGCGCCCGGCGGCUCGAGCCCGGGUAAGUGUUAAUAGUCUGCAUGCCGCCGGGCGCCAUGCCUGCAGGUCGACUCUAGAAAACAUG,binding signal,[17],4.44 log2 enrichment (interaction score)
same,binding signal,[18],2.25 log2 enrichment (interaction score)
same,binding signal,[11],2.93 log2 enrichment (interaction score)
GGCUAGAACUAGUGGAUCCCCCGGCGCCCGGCGGCUCGAGCCCGGGUAAGUGUCAAUAGUCUGCAUGCCGCCGGGCGCCAUGCCUGCAGGUCGACUCUAGAAAACAUG,binding signal,[19],4.23 log2 enrichment (interaction score)
same,binding signal,[11],2.81 log2 enrichment (interaction score)
GGCUAGAACUAGUGGAUCCCCCGGCGCCCGGCGGCUCGAGCCCGGGUAAGUGCAAAUAGUCUGCAUGCCGCCGGGCGCCAUGCCUGCAGGUCGACUCUAGAAAACAUG,binding signal,[20],3.46 log2 enrichment (interaction score)
